This is a sample that favours compounds with a hit; in the whole collection about 7.4% have one here.
NPC1 promoter act = NPC1 promoter activation; Huh7 NPC1 promoter luciferase reporter, 24 h; Potency, µM (doses to about 9.22 µM), for inactives: top-dose activation, hits mostly activators; hit rate 2.4% among 320,000; AID 485313; note: % of control where 0% means no effect; nearly all actives have a fitted effect of over 60% in size
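Readout is luciferase luminescence, reflecting NPC1 promoter activation in stably transfected Huh7 cells after 24 h compound exposure at 37 °C in reduced-serum medium with 10% FBS.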
KinaseGlo FLuc = Kinase-Glo luciferase inhibition (counter-screen). Q27757. Kinase-Glo luciferase, ATP luminescence, 8 min. Potency, µM (top dose mostly 38.3 µM), without a hit: at the highest dose activity change, negative = inhibition, usual class: inhibitors. hit rate 0.28% among 200,000. AID 1379; note: % is set by controls: 0 for no effect and ±100 for the full control effect; nearly all actives have a fitted effect of over 60% in size
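Luminescence was the read-out, taken after 8-minute incubation at ambient temperature. Luciferase turned over luciferin with 10 uM ATP in imidazole pH 7.2 buffer containing KCl, MgCl2, Tween 20 and BSA.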
FLuc counter = inhibits or activates purified firefly luciferase, miR-21 counter-screen; P08659; purified FLuc, Km substrates, luminescence inhibition; Potency, µM (top dose mostly 57.5 µM), for inactives: top-dose activity change, negative = inhibition, usual class: inhibitors; hit rate 6.9% among 360,000; AID 588342;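 note: plate controls were vehicle for no effect and reference inhibitor for full effect; nearly all actives have a fitted effect of over 55% in size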
Target sequence (P08659 whole entry, looked up): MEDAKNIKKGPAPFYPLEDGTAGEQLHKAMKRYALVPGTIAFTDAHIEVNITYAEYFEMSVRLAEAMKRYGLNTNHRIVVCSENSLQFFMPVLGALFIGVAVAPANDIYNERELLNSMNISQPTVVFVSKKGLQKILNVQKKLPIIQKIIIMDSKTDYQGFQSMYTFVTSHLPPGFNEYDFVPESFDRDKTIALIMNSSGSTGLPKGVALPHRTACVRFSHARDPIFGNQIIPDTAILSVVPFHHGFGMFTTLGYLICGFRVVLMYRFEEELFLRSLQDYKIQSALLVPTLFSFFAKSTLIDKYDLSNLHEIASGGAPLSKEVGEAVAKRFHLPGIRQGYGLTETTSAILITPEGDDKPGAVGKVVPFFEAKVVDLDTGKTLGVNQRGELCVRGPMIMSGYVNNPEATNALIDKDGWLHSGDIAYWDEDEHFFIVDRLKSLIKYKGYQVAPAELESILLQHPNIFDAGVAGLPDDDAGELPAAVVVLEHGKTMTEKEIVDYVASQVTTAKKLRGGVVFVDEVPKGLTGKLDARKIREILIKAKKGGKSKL
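Biochemical qHTS of compounds, final roughly 60 µM downward over six points, against 10 nM purified firefly luciferase using Km concentrations of substrates (10 uM D-luciferin, 10 uM ATP) in Tris acetate pH 7.5 buffer; luminescence output.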
SMN2 splice up = SMN2 splice variant enhancement | Potency, µM (doses to about 46.1 µM), inactives show at the top dose activity change, positive = activation, usual class: activators | HEK293 SMN2-luciferase splicing reporter, luminescence, 30-36 h | hit rate 2.8% among 210,000 | AID 1458; note: % of control where 0% means no effect; nearly all actives have a fitted effect of over 55% in size
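qHTS luciferase splicing reporter: luminescence rises when SMN2 exon 7 is included in transfected HEK293 cells. Compound exposure lasted 30-36 h at 37C, with 4.5 mM final sodium butyrate as control, followed by a ONE-Glo read.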
Rab9 prom act = Rab9 promoter activation; AID 485297; Huh7 Rab9 promoter-luciferase reporter, luminescence, 24 h; hit rate 2.8% among 320,000; Potency, µM (series often up to 9.22 µM), for the others: top-dose activation, negative = inhibition, most hits filed as activators; note: % of control where 0% means no effect; nearly all actives have a fitted effect of over 60% in size
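Luminescence from Amplite-detected luciferase (10 minutes, ambient) reports Rab9 promoter activation. Before that, stable Rab9-luciferase Huh7 cells (1500/well, reduced-serum OP-MEM I plus 10% FBS) were exposed to compound for 24 hours at 37C.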
ELG1 genotox = induces genotoxicity in HEK293T cells with luciferase-tagged ELG1; Potency, µM (highest dose often 46 µM), for the others: at the highest dose activity change, positive = activation, actives largely listed as activators; AID 504466; HEK293T ELG1-luciferase reporter, luminescence, 16 h; hit rate 1.3% among 330,000; note: % of control where 0% means no effect; nearly all actives have a fitted effect of over 60% in size
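16 hr compound incubation (37 °C, 5% CO2) of HEK293T cells carrying luciferase-tagged ELG1; luciferase then measured by ONE-Glo luminescence after 30 min at RT.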
* hit, by the source's call; u = inconclusive; x = no result given; [ ] = dose if it differs, or a comment. Calls come from the whole dose curve; as a rule, active = well fitted curve in the direction sought with a large enough effect; inconclusive = small, poorly fitted or top-dose-only effect, or another doubt; inactive = no such curve, though single readings can be large; an effect the other way counts as inactive or inconclusive. Potency is the fitted concentration of half-maximal effect.

SMILES	NPC1 promoter act	KinaseGlo FLuc	FLuc counter	SMN2 splice up	Rab9 prom act	ELG1 genotox
c1ccc(-c2cn(C[C@H]3CC[C@@H]([C@@H]4CC[C@H](Cn5cc(-c6ccccc6)nn5)O4)O3)nn2)cc1	-2.7%	x	-17.9%	x	6.0%	0.3%
NCCN1C(=O)c2ccccc2[C@@]1(O)c1ccc(Cl)cc1	x	3.1%[7.66 µM]	x	-9.3%[9.22 µM]	x	x
O=C(c1cnccn1)N1CCC2(CCCN(c3cccc(-c4ccccc4)c3)C2)CC1	x	-0.7%	x	-41.0%	x	x
CCOc1ncccc1C(=O)NNC(=O)c1cccc(S(=O)(=O)Nc2ccc(OC)cc2)c1	-0.9%	x	-1.0%	x	1.8%	-11.4%
CC(=O)c1ccc(OCc2cc(C(=O)N(C)Cc3nc4c(C)cccc4[nH]3)no2)cc1	-10.0%	x	0.1%	x	-4.6%	-9.2%
C=CCNc1ncnc2c1cnn2-c1ccc(OC)cc1	0.631µM*	-1.3%	3.38µM*	u	0.398µM*	u
Cc1cccc(CC(=O)Nc2cccc(-c3nc4cccnc4s3)c2)c1	x	x	-1.7%	x	x	x
COc1cc(C2C(C(=O)Nc3ccccc3)=C(C)Nc3nnnn32)cc(OC)c1OC (stereo not given)	x	x	-3.3%	-22.5%	x	x
Cc1cccc(-n2ccnc2SCC(=O)Nc2nccs2)c1	u	x	u	x	3.55µM*	14.9%
Cc1ccc2c(Cl)c(C(=O)NCC3CCCO3)sc2c1 (stereo not given)	2µM*	-4.1%	5.36µM*	11.2µM*	2.24µM*	u
COc1ccc(-c2nnc(N(C)C(=O)c3ccno3)s2)cc1	u	-2.4%	10.7µM*	11.2µM*	3.16µM*	u
CC(C)c1nc(CN(C)C(=O)N[C@H](C(=O)N[C@@H](Cc2ccccc2)C[C@H](O)[C@H](Cc2ccccc2)NC(=O)OCc2cncs2)C(C)C)cs1	-0.4%	1.6%[39.9 µM]	u	x	-6.8%	x
O=C(CCCCl)Oc1ccc2cc(-c3ccc4ccccc4n3)c(=O)oc2c1	u	1.3%	u	12.6µM*	u	u
O=C(Nc1ccc2c(c1)OCO2)c1cc(-c2ccncc2)nc2ccccc12	2.4%	-6.6%	u	12.5%	5.4%	-2.1%
Cc1c(C(=O)N2CCN(C(=O)c3ccccc3)CC2)oc2ccc(F)cc12	-6.3%	x	4.8%	x	1.9%	-0.9%
O=C(Nc1nc2ccc(S(=O)(=O)N3CCCC3)cc2s1)c1cccs1	-5.7%	-1.7%	u	11.3%	20.0%	0.7%
Oc1ccccc1CNc1cnc2ccccc2c1	u	0.6%	10.7µM*	u	u	u
COc1ccc(S(=O)(=O)NCC(=O)N(CC(=O)NCc2ccco2)Cc2ccc(F)cc2)cc1	1.0%	x	0.9%	x	-2.1%	-5.1%
COC(=O)[C@H](Cc1ccccc1)NC(=O)NCc1ccc(C)cc1	3.9%	x	21.3µM*	x	-6.8%	0.5%
COc1cccc(CN(C)CC(=O)Nc2ccccc2C(C)C)c1	-1.8%	-2.5%	2.0%	-42.2%	-5.5%	-6.4%
Cc1nc(-c2cccc(NC(=O)COc3ccc(Cl)cc3)c2)cs1	3.3%	x	13.5µM*	x	-0.5%	-17.9%
Brc1cccc(-c2nnc(-c3ccccc3)o2)c1	2µM*	-2.9%	3.01µM*	17.8µM*	1.41µM*	3.26µM*
CCOC(=O)c1ccccc1NC(=O)c1cnc(N2CCOCC2)c2ccccc12	x	x	-0.2%	x	x	x
Cc1ccc(Nc2c(-c3ccc(N(C)C)cc3)nc3ccccn23)cc1	x	x	7.57µM*	14.6%	x	x
CCCCCc1ccc(-c2cn(CC3CCCCC3)nn2)cc1	u	x	-1.1%	x	2µM*	-0.4%
SMILES	NPC1 promoter act	KinaseGlo FLuc	FLuc counter	SMN2 splice up	Rab9 prom act	ELG1 genotox
FCCCOc1ccc(-c2nccc(-c3ccc(Br)cc3)n2)cc1	-0.7%	0.0%	-2.2%	-12.4%	-4.3%	-0.4%
COc1cc(/C=C2\SC(=S)N(c3cccnc3)C2=O)ccc1O	-3.2%	x	-6.7%	x	-2.2%	0.9%
CC(=O)Nc1ccc(/C=C/c2nc3ccccc3o2)cc1	2.24µM*	x	4.78µM*	x	0.447µM*	u
N#CCC(=O)Nc1ccc(C(=O)OCC(=O)NC2CCCCCC2)cc1	-0.2%	x	0.8%	x	-3.0%	0.8%
Cc1ccc(C(=O)Cn2c3c(sc2=N)CCCC3)cc1	x	u	x	0.501µM*	x	x
O=C(N/N=C/c1ccc(OCc2ccccc2)cc1)c1ccncc1	-4.5%	3.7%	-9.6%	15.8µM*	-2.9%	u
COc1cccc(-c2noc(C3CCCN(C(=O)CC(C)(C)C)C3)n2)c1 (stereo not given)	-7.8%	-1.1%	0.6%	x	-3.3%	-4.2%
COc1ccc(OC)c(NC(=O)Cn2ncc3c2-c2ccccc2OC3)c1	x	x	-1.1%	7.0%	x	x
CSc1ccccc1OCc1cc(C(=O)N(C)Cc2nonc2C)no1	2.24µM*	x	13.5µM*	x	2µM*	u
CCOc1ccc2oc(C(=O)Nc3ccc4c(c3)OCO4)c(C)c2c1	3.16µM*	x	5.36µM*	x	2.82µM*	u
C=CCNC(=S)NNC(=O)COc1cccc(Cl)c1	3.1%	-3.0%	6.0%	1.8%	3.0%	1.6%
CC1CCC(NC(=O)c2ccc(NS(=O)(=O)c3ccc4[nH]c(=O)[nH]c4c3)cc2)CC1 (stereo not given)	u	x	u	x	u	18.3µM*
O=C(O)CNc1ncccc1[N+](=O)[O-]	1.7%	-1.2%	0.2%	3.3%	1.8%	-0.3%
Cc1ccc(S(=O)(=O)N/N=C\c2ccc3c(c2)OCO3)cc1C	0.8%	x	-12.2%	x	-3.1%	4.2%
CC1CCc2nc3ccccc3c(C(=O)OCC(=O)N3CCc4ccccc43)c2C1 (stereo not given)	0.2%	6.2%	4.78µM*	2.5%	-1.3%	-10.5%
C(=C\c1nc(-c2cccnc2)no1)/c1ccccc1	27.5%	-1.9%	4.78µM*	x	u	9.3%
CC1CCN(S(=O)(=O)c2ccc3nc(N4CCN(c5ccccc5F)CC4)ccc3c2)CC1	x	x	-0.6%	x	x	x
COC(=O)Cc1c(C)c2ccc(OC3CCCCC3=O)cc2oc1=O (stereo not given)	21.9%	x	u	x	22.5%	4.5%
COc1ccc(NC(=O)CNC(=O)c2ccco2)cc1	24.7%	x	-14.9%	x	25.9%	u
COCCCn1cc(C(=O)c2cc(OC)ccc2OCC(=O)Nc2cc(C)on2)cc(C#N)c1=O	-0.8%	-1.6%	-2.1%	u	-0.2%	8.4%
CCCCc1cc(=O)oc2cc(OCC(=O)NCCN3CCOCC3)ccc12	-7.5%	x	4.1%	x	-2.3%	0.2%
CCc1ccc(NC(=O)CSc2ccccn2)cc1	16.3%	-0.8%	13.5µM*	28.9%	u	3.8%
O=C(NCCc1ccc(Cl)cc1)c1ccc(CSCc2cccc(Cl)c2)o1	x	x	-5.4%	x	x	x
COc1ccc(CCNC(=O)c2oc3ccccc3c2C)cc1	-2.7%	x	19µM*	x	-4.2%	0.1%
CC(=O)NC12CC3CC(C1)CC(C(=O)Nc1nc4ccc(F)cc4s1)(C3)C2	u	x	13.5µM*	x	u	-0.8%
c1ccc2c(c1)Nc1nccnc1S2	10.2%	1.3%	23.9µM*	u	20.5%	u
Cc1cccc(C(=O)Nc2sc3c(c2C(=O)O)CCC3)c1	u	x	16.9µM*	x	25.6%	5.9%

From PubChem
